Measured values: PubChem BioAssay (Tox21)
Records with an inconclusive call do not appear. Calls of active or inactive are those of the source. Calls follow the shape of the dose curve; as a rule, active = well fitted inhibition curve with a large enough effect in the repeat runs; inconclusive = weak or mixed curves; inactive = flat fitted curve, though single readings scatter.

Biological target: Voltage-gated inwardly rectifying potassium channel KCNH2 (Homo sapiens) (UniProt Q12809)
Assay: Human Ether-a-go-go-Related Gene (hERG) channel small molecule antagonists: fluorescence cell-based qHTS assay (AID 1671200); also: nearly all actives have a fitted effect of over 50% in size
Conditions: hERG-U2OS cells, FluxOR thallium flux fluorescence; series mostly up to 76.8 µM; activity change, negative = inhibition: at the top concentration
Description: National Center for Advancing Translational Sciences [NCATS]
U.S. Environmental Protection Agency [EPA]
National Institutes of Environmental Health Sciences [NIEHS]
National Toxicology Program [NTP]
U.S. Food and Drug Administration [FDA]
Mutations in the hERG channel cause Long QT (LQT) syndrome. LQT syndrome is a cardiac disorder which can cause ventricle arrhythmia and sudden death. Additionally, compounds which block the hERG channel can cause acquired LQT syndrome. Several FDA approved drugs have been removed from the market due to their hERG blocking activity. A cell-based hERG channel inhibition assay can be used to screen chemical compounds that inhibit hERG channel. This assay measures hERG channel activity using thallium ions as surrogate ions to measure potassium into the cells.
Tox21 Assay Protocol Summary:
hERG-U2OS cells were resuspended in culture medium and dispensed into 1536-well, black wall/clear-bottom plates at 1000cells/well/3uL using a Multidrop Combi dispenser (Thermo Fisher, Waltham, MA). After plates were incubated at 37 C overnight, 3 uL of Loading Buffer provided by FluxOR II Potassium Ion Channel Assay kit (Thermo, Carlsbad, CA) was added to each well. The assay plates were then incubated at room temperature in the dark for 1h. […] After the assay plates were incubated at room temperature for 10 min, 1 uL of Stimulus Buffer provided by FluxOR II Potassium Ion Channel Assay kit was added into each well and fluorescence intensity (480nm excitation/540nm emission) was continuously measured for 2 min at 1 second intervals using a Functional Drug Screening System (FDSS) 7000EX kinetic plate reader (Hamamatsu, Japan).
% is scaled to controls: 0 for no effect and ±100 for the full control effect; potency is read from the fitted curve at half-maximal effect.

Voltage-gated inwardly rectifying potassium channel KCNH2 (Homo sapiens), sequence (Q12809 whole entry, looked up): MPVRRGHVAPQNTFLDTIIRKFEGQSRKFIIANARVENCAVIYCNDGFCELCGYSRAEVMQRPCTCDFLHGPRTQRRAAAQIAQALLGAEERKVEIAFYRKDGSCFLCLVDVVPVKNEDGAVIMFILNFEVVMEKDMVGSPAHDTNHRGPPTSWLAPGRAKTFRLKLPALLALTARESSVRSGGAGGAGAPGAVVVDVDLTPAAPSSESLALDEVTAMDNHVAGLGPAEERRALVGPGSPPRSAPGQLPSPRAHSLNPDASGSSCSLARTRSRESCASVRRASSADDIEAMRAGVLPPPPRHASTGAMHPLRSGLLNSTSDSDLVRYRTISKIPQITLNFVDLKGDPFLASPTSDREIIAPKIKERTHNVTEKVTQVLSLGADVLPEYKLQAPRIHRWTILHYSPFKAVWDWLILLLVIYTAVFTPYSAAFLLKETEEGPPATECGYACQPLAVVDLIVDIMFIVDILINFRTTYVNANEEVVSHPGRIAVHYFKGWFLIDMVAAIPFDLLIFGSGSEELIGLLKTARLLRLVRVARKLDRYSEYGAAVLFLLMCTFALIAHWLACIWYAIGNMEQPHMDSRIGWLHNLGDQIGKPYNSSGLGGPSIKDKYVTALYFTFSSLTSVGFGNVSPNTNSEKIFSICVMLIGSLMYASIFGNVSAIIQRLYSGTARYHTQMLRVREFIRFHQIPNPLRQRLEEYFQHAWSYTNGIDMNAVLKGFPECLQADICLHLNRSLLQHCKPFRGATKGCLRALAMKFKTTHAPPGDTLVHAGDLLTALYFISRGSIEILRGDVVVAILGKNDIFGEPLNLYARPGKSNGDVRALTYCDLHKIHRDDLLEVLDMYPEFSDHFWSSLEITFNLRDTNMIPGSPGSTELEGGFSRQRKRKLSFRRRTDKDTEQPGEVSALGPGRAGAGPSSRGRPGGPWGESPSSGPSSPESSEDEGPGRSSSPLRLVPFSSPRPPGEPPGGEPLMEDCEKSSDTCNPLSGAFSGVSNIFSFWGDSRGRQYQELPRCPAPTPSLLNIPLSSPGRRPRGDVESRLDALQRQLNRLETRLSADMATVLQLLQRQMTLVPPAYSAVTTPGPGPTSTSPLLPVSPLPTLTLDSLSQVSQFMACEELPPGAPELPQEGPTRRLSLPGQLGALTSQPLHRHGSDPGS

SMILES | Potency | activity change, negative = inhibition
O=C1OC2(c3ccccc31)c1ccc(O)c(Br)c1Oc1c2ccc(O)c1Br | 34.7 µM (active) | 
CC(C)=CCC[C@H](C)CC=O |  | -3.81% (inactive)
Nc1cc([N+](=O)[O-])cc(Cl)c1O |  | 3.8% (inactive)
c1ccc2occc2c1 |  | 1.79% (inactive)
O=C1OC(O)C(C(Cl)Cl)=C1Cl (stereo not given) |  | -11% (inactive)
Cc1ccc2sc3cccc(C)c3c2c1 |  | -13.9% (inactive)
Nc1ccc(F)c([N+](=O)[O-])c1 |  | -3.61% (inactive)
Cc1ccc(C=O)cc1 |  | 4.14% [at 35.3 µM] (inactive)
CC(C)(C)C1=CC(=O)C(C(C)(C)C)=CC1=O |  | 11.9% [at 35.3 µM] (inactive)
C=C[Si](C)(C)Cl |  | -2.91% [at 6.97 µM] (inactive)
Cc1c[nH]c(=O)[nH]c1=O |  | 2.74% (inactive)
Nc1c(Br)cc([N+](=O)[O-])cc1Br |  | 0.715% (inactive)
CCCCCCCCCCCCS(=O)(=O)Cl |  | 1.06% [at 15.8 µM] (inactive)
Oc1ccc2c(c1)CCC2 |  | 9.85% (inactive)
Nc1ccc(Cl)c([N+](=O)[O-])c1 |  | 7.27% (inactive)
Nc1ccc2c(S(=O)(=O)O)cccc2c1S(=O)(=O)O |  | 2.51% [at 35.3 µM] (inactive)
SC1CCCCC1 |  | -7.32% (inactive)
Cc1ccc2nc(-c3ccc(N)cc3)sc2c1S(=O)(=O)O |  | 5.28% [at 35.3 µM] (inactive)
COc1cc2ncnc(Nc3cccc(Cl)c3)c2cc1OC |  | 7% [at 15.8 µM] (inactive)
CN(C/C=C/c1ccccc1)Cc1cccc2ccccc12 | 2.39 µM (active) | 

SMILES | Potency | activity change, negative = inhibition
CCC(O)CO (stereo not given) |  | -3.89% (inactive)
CCCCCCCCCCCC(=O)Cl |  | 5.8% (inactive)
C=CC(=O)O[C@H]1C[C@@H]2CC[C@@]1(C)C2(C)C |  | -0.963% (inactive)
C=C(C)CCO |  | -1.22% (inactive)
O=C1CCC(=O)N1 |  | -1.8% (inactive)
CCSCC |  | -0.258% (inactive)
C=CC(=O)OCC(Br)CBr (stereo not given) |  | 16.2% (inactive)
Oc1ccc(C2(c3ccc(O)c(C4CCCCC4)c3)CCCCC2)cc1C1CCCCC1 |  | -12.3% (inactive)
CCCCCN=C(N)N/N=C/c1c[nH]c2ccc(OC)cc12 | 10.7 µM (active) | 
C=CC(=O)OCCOC1C2CCC1C1CC=CC12 (stereo not given) |  | 2.03% [at 15.8 µM] (inactive)
COc1c(Br)cc(Br)c(C)c1Br |  | 0.425% (inactive)
CCCOC(=O)c1ccc(O)cc1 |  | 2% (inactive)
C/C=C/C(=O)C1=C(C)C=CCC1(C)C |  | -8.02% (inactive)
c1ccc(C[P+](c2ccccc2)(c2ccccc2)c2ccccc2)cc1 | 3.09 µM (active) | 
O=C(O)C[C@H](O)C[C@H](O)/C=C/c1c(C2CC2)nc2ccccc2c1-c1ccc(F)cc1 |  | 2.63% [at 15.8 µM] (inactive)
CCOc1ccc([N+](=O)[O-])cc1 |  | -26.8% (inactive)
CN1CCN(CCCN2c3ccccc3Sc3ccc(C(F)(F)F)cc32)CC1 | 2.68 µM (active) | 
CCCCCCCCCCCCCCCCC(C(=O)O)C(O)(CC(=O)O)C(=O)O (stereo not given) |  | 10% [at 35.3 µM] (inactive)
C=Cc1ccncc1 |  | -0.923% (inactive)
Cn1c(=O)[nH]c2ncn(C)c2c1=O |  | 8.41% (inactive)
